Laboratory results from PubChem BioAssay (EPA / NIEHS).
Values joined by “and” are separate entries in the source; they are usually repeats but may differ in a detail not shown here. Equal values may be shown once. Some compounds were tested as several samples or in several runs, with calls that do not always agree. Active and inactive are the calls of the source. How the source made its calls: active means hit-call score of the fitted dose curve at least 0.9, where 1 is the maximum; inactive means score below 0.9.

What was measured:
[1] = read-out: Plasminogen activator inhibitor-1 (PAI1), SERPINE1 (gene 5054); test: BSK_MyoF_PAI1: BioMAP Diversity Plus: MyoF Assay for Plasminogen activator inhibitor-1 (PAI1) Biomarker Activity (AID 2284256); conditions: primary human lung fibroblasts;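 on outcome: PAI-1 protein level measured by ELISA in fibroblast cultures; PAI-1 read 24 h after compound addition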
In short: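 Primary human lung fibroblasts are dosed and incubated 24 h. PAI-1 is then measured by ELISA, while parallel cultures undergo SRB staining for overt cytotoxicity. Increases over DMSO define activity.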

[2] = read-out: Monokine induced gamma interferon (MIG), CXCL9 (gene 4283); test: BSK_KF3CT_MIG: BioMAP Diversity Plus: KF3CT Assay for Monokine induced gamma interferon (MIG) Biomarker Activity (AID 2284248); conditions: primary human keratinocytes with fibroblasts
In short: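 KF3CT system: keratinocyte/fibroblast co-culture, 24 h post-dose, MIG by ELISA; activity vs DMSO, positive fitting direction.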

[3] = read-out: Collagen I, COL1A1 (gene 1277); test: BSK_hDFCGF_CollagenI: BioMAP Diversity Plus: hDFCGF Assay for Collagen I Biomarker Activity (AID 2284250); conditions: primary human foreskin fibroblasts
In short: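 Human skin primary fibroblasts dosed with test chemical, harvested at 24 h, Collagen I quantified by ELISA; parallel SRB staining (0.1% SRB after 10% TCA fixation, 560 nm) tracked cytotoxicity.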

[4] = read-out: Interferon-inducible T-cell alpha chemoattractant (ITAC), CXCL11 (gene 6373); test: BSK_hDFCGF_ITAC: BioMAP Diversity Plus: hDFCGF Assay for Interferon-inducible T-cell alpha chemoattractant (ITAC) Biomarker Activity (AID 2284251); conditions: primary human foreskin fibroblasts
In short: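 ELISA readout of I-TAC after 24 h chemical exposure; human dermal foreskin fibroblast primary cells. Positive-direction fitting vs DMSO baseline. Parallel SRB total-protein staining (0.1% SRB after 10% TCA fixation, 560 nm) flags cytotoxicity.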

[5] = read-out: Plasminogen activator inhibitor-1 (PAI1), SERPINE1 (gene 5054); test: BSK_KF3CT_PAI1: BioMAP Diversity Plus: KF3CT Assay for Plasminogen activator inhibitor-1 (PAI1) Biomarker Activity (AID 2284252); conditions: primary human keratinocytes with fibroblasts
In short: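 ELISA read-out of PAI-1 taken 24 h after chemical treatment of a human skin primary co-culture of keratinocytes and foreskin fibroblasts. Increases over DMSO-treated wells defined activity.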

[6] = read-out: Interleukin-8 (IL8), CXCL8 (gene 3576); test: BSK_KF3CT_IL8: BioMAP Diversity Plus: KF3CT Assay for Interleukin-8 (IL8) Biomarker Activity (AID 2284254); conditions: primary human keratinocytes with fibroblasts
In short: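 Chemicals were added to co-cultured human keratinocytes and foreskin fibroblasts, incubated 24 h, then IL-8 was quantified by ELISA. Cytotoxicity was tracked by sulforhodamine B total-protein staining in parallel cultures.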

[7] = read-out: Macrophage Inflammatory Protein-1 Alpha (MIP1a), CCL3 (gene 6348); test: BSK_IMphg_MIP1a: BioMAP Diversity Plus: IMphg Assay for Macrophage Inflammatory Protein-1 Alpha (MIP1a) Biomarker Activity (AID 2284255); conditions: primary human endothelial cells with macrophages
In short: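 Co-culture of human venular endothelial cells and macrophages exposed to compounds for 24 h; MIP-1a measured by ELISA relative to DMSO. Cytotoxicity assessed in parallel cultures by sulforhodamine B total-protein staining at 560 nm.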

CD69, CD69 (gene 969) = test: BSK_IMphg_CD69: BioMAP Diversity Plus: IMphg Assay for CD69 Biomarker Activity (AID 2284257); conditions: primary human endothelial cells with macrophages
In short: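 Human venular endothelial cells co-cultured with macrophages; CD69 quantified by ELISA 24 h after compound addition. Activity fitted in the positive direction relative to DMSO baseline; cytotoxicity tracked in parallel cultures via SRB total-protein staining.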

[8] = read-out: Eotaxin 3, CCL26 (gene 10344); test: BSK_BF4T_Eotaxin3: BioMAP Diversity Plus: BF4T Assay for Eotaxin 3 Biomarker Activity (AID 2284258); conditions: primary human bronchial epithelial cells with fibroblasts
In short: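 Co-culture of human bronchial epithelial cells and dermal fibroblasts, exposed to chemicals for 24 h versus DMSO. Eotaxin-3 quantified by ELISA; cytotoxicity checked in parallel cultures by sulforhodamine B total-protein staining.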

[9] = read-out: Monocyte Chemoattractant Protein-1 (MCP1), CCL2 (gene 6347); test: BSK_BF4T_MCP1: BioMAP Diversity Plus: BF4T Assay for Monocyte Chemoattractant Protein-1 (MCP1) Biomarker Activity (AID 2284259); conditions: primary human bronchial epithelial cells with fibroblasts
In short: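 Co-culture of bronchial epithelial cells and dermal fibroblasts dosed with chemical; MCP-1 measured by ELISA 24 h later. Activity fitted in positive direction versus DMSO; cytotoxicity checked by SRB staining in parallel cultures.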

Compound: O=C1OC2(c3ccccc31)c1cc(I)c(O)c(I)c1Oc1c2cc(I)c(O)c1I
- AC50 [1]: 2.72 µM (active)

Compound: Oc1c(Cl)cc(Cl)cc1Sc1cc(Cl)cc(Cl)c1O
- AC50 [2]: 2.92 µM (active) and 2.86 µM (active)
- AC50 [3]: 1.32 µM (active) and 960 nM (active)
- AC50 [4]: 1.25 µM (active) and 1.44 µM (active)
- AC50 [5]: 1.67 µM (active) and 1.83 µM (active)
- outcome [6]: inactive

Compound: O=C(NCc1ncc(C(F)(F)F)cc1Cl)c1c(Cl)cccc1Cl
- outcome [1]: inactive

Compound: O=C1NS(=O)(=O)c2ccccc21
- outcome [2]: inactive
- outcome [3]: inactive
- outcome [4]: inactive
- outcome [5]: inactive
- outcome [6]: inactive

Compound: O=C(CC(=O)C(F)(F)C(F)(F)C(F)(F)F)c1cccs1
- outcome [2]: inactive
- AC50 [3]: 8.04 µM (active)
- outcome [3]: inactive
- AC50 [4]: 7.8 µM (active)
- outcome [4]: inactive
- AC50 [5]: 18.7 µM (active)
- outcome [5]: inactive
- outcome [6]: inactive
- AC50 [7]: 52.5 µM (active) and 24.1 µM (active)
- outcome [1]: inactive
- AC50 (CD69, CD69 (gene 969)): 30 µM (active)
- AC50 [8]: 12.8 µM (active) and 13 µM (active)
- AC50 [9]: 22.9 µM (active) and 10.9 µM (active)

Compound: CN(CCO)S(=O)(=O)C(F)(F)C(F)(F)C(F)(F)C(F)(F)C(F)(F)C(F)(F)C(F)(F)C(F)(F)F
- outcome [2]: inactive
- AC50 [3]: 1.65 µM (active) and 879 nM (active)
- outcome [4]: inactive
- AC50 [5]: 0.0715 µM (active)
- outcome [5]: inactive
- AC50 [6]: 1.42 µM (active)
- outcome [6]: inactive
- outcome [7]: inactive
- outcome [1]: inactive
- outcome (CD69, CD69 (gene 969)): inactive
- outcome [8]: inactive
- outcome [9]: inactive

Compound: C=CC(=O)OCCC(F)(F)C(F)(F)C(F)(F)C(F)(F)C(F)(F)C(F)(F)C(F)(F)C(F)(F)F
- outcome [2]: inactive
- outcome [3]: inactive
- outcome [4]: inactive
- outcome [5]: inactive
- AC50 [6]: 16.9 µM (active)
- outcome [6]: inactive
- outcome [7]: inactive
- outcome [1]: inactive
- outcome (CD69, CD69 (gene 969)): inactive
- outcome [8]: inactive
- outcome [9]: inactive
